# PubChem BioAssay (NCI)
# About 83,000 compounds went through this panel and 20% of them were active in at least one assay; those are over-represented in the sample as a whole.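 The test compound was applied at a single concentration to cells in 96-well plates for 48 hours, and percent growth was recorded.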 A number with no mark means an inactive call. Activity calls are given as the source filed them. The calls were made as follows: active = growth percent below 10; inactive = the rest.
# Columns and labels:
# Assay in all cases: NCI-60 one-dose screen, 48 h (100 = growth as untreated, 0 = no growth, -100 = all killed)
# Details in all cases: 10 µM unless noted
# [1] = test system: SK-MEL-2 melanoma
# [2] = test system: EKVX NSCLC
# [3] = test system: SN12C renal
# [4] = test system: UO-31 renal
# [5] = test system: TK-10 renal
# [6] = test system: ACHN renal
# [7] = test system: CAKI-1 renal
# [8] = test system: A498 renal
# [9] = test system: CCRF-CEM leukemia
# [10] = test system: MOLT-4 leukemia
Compound,growth [1],growth [2],growth [3],growth [4],growth [5],growth [6],growth [7],growth [8],growth [9],growth [10]
C=C(CNCCc1ccc(O)cc1)[C@@H]1CC[C@]2(COC3CCCCO3)CC[C@]3(C)[C@H](CC[C@@H]4[C@@]5(C)CCC(N)C(C)(C)[C@@H]5CC[C@]43C)[C@@H]12 (stereo partly drawn),-82.9% (active),-74.6% (active),-85.2% (active),-96.8% (active),-90.7% (active),-99% (active),-91.8% (active),-98.7% (active),-64.1% (active),–
Clc1ccc2c(NCCCN3CCN(c4nc(-n5ccnc5)nc5ccccc45)CC3)ccnc2c1,97.7%,86%,84.1%,43.5%,122%,110%,86.3%,85.1%,6.59% (active),–
Cc1cc(N(CCCNc2ccnc3cc(Cl)ccc23)Cc2ccccn2)nc(N2CCCC2)n1,99.8%,76.3%,64.4%,53.8%,136%,93.5%,76.5%,95.1%,53.9%,–
C=C(CNCCc1ccc(O)cc1)[C@@H]1CC[C@]2(COC3CCCCO3)CC[C@]3(C)[C@H](CC[C@@H]4[C@@]5(C)CCC(NCCO)C(C)(C)[C@@H]5CC[C@]43C)[C@@H]12 (stereo partly drawn),-81.3% (active),-77.5% (active),-92.2% (active),-97.3% (active),-89.7% (active),-99.2% (active),-92.1% (active),-1.47% (active),-51.1% (active),–
COc1ccc(Oc2nc(Nc3ccc(N4CCCCC4)nc3)ncc2NC(=O)c2cc(OC)cc(OC)c2)cc1,41.2%,40.8%,53.2%,33.3%,75.5%,28.8%,41.8%,39.1%,20%,–
Clc1ccc2c(NCCCN3CCN(c4nc(N5CCOCC5)nc5ccccc45)CC3)ccnc2c1,-5.64% (active),26.4%,45.9%,-85.9% (active),-38% (active),-29.1% (active),15.3%,71.2%,4.4% (active),–
O=C1NN(C(=O)c2ccc(O)cc2)C(c2ccccc2)=N/C1=C\c1cn(-c2ccccc2)nc1-c1ccccc1,100%,102%,89.2%,78.6%,84.7%,88.4%,98.6%,88.8%,89.7%,–
C=C(C)[C@@H]1CC[C@]2(CNCCO)CC[C@]3(C)[C@H](CC[C@@H]4[C@@]5(C)CCC(N)[C@@](C)(CO)[C@@H]5CC[C@]43C)[C@@H]12 (stereo partly drawn),-19% (active),40%,-11.4% (active),66.1%,-47.4% (active),54.4%,71.2%,78.1%,-38.7% (active),–
C[C@]12CCC(=O)C[C@H]1CC[C@@H]1[C@@H]2CC[C@@]2(C)[C@H]1CC[C@]2(O)C(=O)CO,106%,107%,101%,91.6%,131%,96.7%,106%,97.1%,105%,–
CCCCOc1nc2ccc(Cl)cc2cc1/C=C/C(=O)/C=C1/CC(c2cc3cc(Cl)ccc3nc2OCCCC)Nc2ccccc2N1 (stereo not drawn),102%,78.6%,91.8%,77.4%,113%,92.7%,81.9%,102%,101%,–
Cc1cc(N(CCCNc2ccnc3cc(Cl)ccc23)Cc2ccccn2)nc(N2CCOCC2)n1,97.9%,89.5%,95.6%,63.9%,110%,101%,87.8%,92.5%,86%,–
C=C1c2c(C)nn(-c3ccc(S(N)(=O)=O)cc3)c2N(C)C23CC1C1(C)c4c(C)nn(-c5ccc(S(N)(=O)=O)cc5)c4N(C)C(C)(CC12)C3 (stereo not drawn),44.7%,29.6%,32.4%,25.5%,46.6%,14.1%,40.7%,75.3%,18.7%,–
C=CCO[C@H]1CO[C@H]2[C@@H]1OC[C@@H]2Oc1ccc(Nc2ccnc(Nc3ccc(O[C@H]4CO[C@H]5[C@@H]4OC[C@@H]5OCC=C)c(Cl)c3)n2)cc1Cl,104%,-71% (active),-95.5% (active),-91.3% (active),-54.4% (active),14.5%,-7.16% (active),95.6%,-9.75% (active),-39.3% (active)
CCOC(=O)Cc1csc2nc(-c3ccccc3)nn12,114%,105%,106%,97%,126%,99.7%,111%,90.4%,103%,111%
